We go through 15 molecules from PubChem BioAssay.

For part of these data: Potency and affinity values are given separately. Calls of active or inactive are those of the source.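 Rule for the calls, unless noted: active = primary screen inhibitor hit that blocks the TRPC4 channel at some tested dose, yielding a dose curve; inactive = the rest.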

Experiment [1] has as its system TRPC4 beta (transient receptor potential cation channel C4), mouse. The experiment can be described thus: TRPC4 cation channel opening, retest – cell-based, Fluo4 calcium, HEK293 TRPC4beta/mu-opioid, duplicates, 10 µM, confirmation (AID 2426;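 active = fluorescence ratio normalized to control raised more than 50% in primary screen plus both repeat runs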;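 for activation: percent rise of integrated ratio over buffer wells lacking compound which define 0%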). The note with it: Fluo4 calcium fluorescence, at 10 µM; stronger effect = higher value.
In experiment [2] the test system is transient receptor potential cation channel C4 beta (TRPC4), mouse. The experiment can be described thus: TRPC4 cation channel opening, second retest – cell-based, second round, Fluo4, HEK293 TRPC4beta/mu-opioid, 1 µM, confirmation (AID 2461;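 active = primary screen active and over 50% activation in each of two duplicate runs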). As to conditions: Fluo4 calcium fluorescence, at 1 µM; stronger effect = higher value.
Experiment [3] has as its system TRPC4 (transient receptor potential cation channel C4 beta), mouse. The experiment can be described thus: potentiation of DAMGO EC20 TRPC4 response – cell-based, second round, Fluo-4, HEK293 TRPC4beta/mu-opioid, 1 µM, confirmation (AID 2554;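 active = primary screen hit whose fluorescence ratio, in both repeats, exceeds the weak agonist control mean by 3 SD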). The note with it: DAMGO EC20, Fluo-4 calcium flux, at 1 µM; stronger effect = higher value.
In experiment [4] the test system is TRPC4 beta (transient receptor potential cation channel C4), mouse. The experiment can be described thus: potentiation of DAMGO EC20 TRPC4 response – cell-based, Fluo-4, HEK293 TRPC4beta/mu-opioid, confirmation (AID 2555;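 active = primary screen hit whose calcium fluorescence ratio, in both repeats, exceeds the weak agonist control mean by 3 SD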). The note with it: DAMGO EC20, Fluo-4 calcium flux, at 10 µM; stronger effect = higher value.
In experiment [5] the target is Short transient receptor potential channel 4 (Mus musculus) (UniProt Q9QUQ5). The experiment can be described thus: blockers of DAMGO-evoked TRPC4 calcium flux – cell-based, Fluo4, HEK293 TRPC4beta/mu-opioid, confirmation (AID 2636;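 active = calcium signal cut by more than 3 SD below the full-agonist control yet still positive, in both repeats and the earlier primary screen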). The note with it: at 10 µM; stronger effect = higher value.
Sequence of Short transient receptor potential channel 4 (Mus musculus) (Q9QUQ5 whole entry, looked up): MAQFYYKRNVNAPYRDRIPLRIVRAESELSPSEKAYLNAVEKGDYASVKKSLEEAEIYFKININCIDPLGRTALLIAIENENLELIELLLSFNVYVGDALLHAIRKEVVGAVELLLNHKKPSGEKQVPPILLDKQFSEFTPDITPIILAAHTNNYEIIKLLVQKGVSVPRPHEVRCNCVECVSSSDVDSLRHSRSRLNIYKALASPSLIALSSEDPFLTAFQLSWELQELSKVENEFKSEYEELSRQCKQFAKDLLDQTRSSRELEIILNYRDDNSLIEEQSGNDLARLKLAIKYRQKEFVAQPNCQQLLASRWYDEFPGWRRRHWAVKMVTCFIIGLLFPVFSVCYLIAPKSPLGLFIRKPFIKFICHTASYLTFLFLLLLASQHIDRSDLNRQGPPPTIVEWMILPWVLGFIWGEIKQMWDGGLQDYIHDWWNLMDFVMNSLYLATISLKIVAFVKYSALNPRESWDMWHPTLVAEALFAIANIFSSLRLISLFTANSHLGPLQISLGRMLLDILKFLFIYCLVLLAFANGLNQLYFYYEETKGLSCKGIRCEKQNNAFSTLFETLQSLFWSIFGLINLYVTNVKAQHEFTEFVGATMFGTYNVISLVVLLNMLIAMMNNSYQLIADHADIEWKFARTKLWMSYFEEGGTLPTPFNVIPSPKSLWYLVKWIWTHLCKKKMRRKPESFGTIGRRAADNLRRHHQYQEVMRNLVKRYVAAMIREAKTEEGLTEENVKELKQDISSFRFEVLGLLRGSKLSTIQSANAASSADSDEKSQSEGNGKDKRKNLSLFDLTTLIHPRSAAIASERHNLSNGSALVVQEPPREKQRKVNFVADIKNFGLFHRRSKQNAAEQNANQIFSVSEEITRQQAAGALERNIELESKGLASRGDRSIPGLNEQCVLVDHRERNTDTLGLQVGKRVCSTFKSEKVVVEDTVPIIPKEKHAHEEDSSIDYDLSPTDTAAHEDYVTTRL
Experiment [6] has the same target. The experiment can be described thus: blockers of DAMGO-evoked TRPC4 calcium flux – cell-based, second round, Fluo4, HEK293 TRPC4beta/mu-opioid, 1 µM, confirmation (AID 2637;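 active = calcium signal ratio cut to more than 3 SD under the fully stimulated control mean yet still positive, in both repeats and the primary screen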;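 for inhibition: percent of integrated ratio relative to wells lacking test compound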). As to conditions: at 1 µM; stronger effect = higher value.
The target is the same in experiment [7]. The experiment can be described thus: calcium entry via TRPC4 opening agents – cell-based, HEK293 TRPC4/mu-opioid, Fluo-4 calcium, dose response (AID 434937;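 active = primary screen activator hit with a dose response curve and TRPC4 channel activation at any tested dose; inactive = no activation, no dose response, or not a primary hit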).
The target is the same in experiment [8]. In words: potentiation of DAMGO-evoked TRPC4 calcium signal – cell-based, HEK293 TRPC4/mu-opioid, Fluo-4 calcium, EC20 DAMGO, dose response (AID 434941;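 active = earlier screen potentiator hit that boosts the TRPC4 ion channel at some dose, with a dose response; inactive = no potentiation, no dose response, or not a prior hit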;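 note: calcium entry triggered by an EC20 dose of DAMGO at the co-expressed mu-opioid receptor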).
Experiment [9] shares this target. In words: block of DAMGO-driven TRPC4 calcium entry – cell-based, HEK293 TRPC4/mu-opioid, Fluo-4 calcium, dose response (AID 434942).
In experiment [10] the target is Short transient receptor potential channel 6 (Mus musculus) (UniProt Q61143). In words: TRPC6 blockade by TRPC4 inhibitor hits – cell-based, HEK293, membrane potential dye, duplicate, selectivity assay for TRPC4 inhibitor project, confirmation (AID 434948;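 active = active in primary screen and both duplicates, each dropping signal beyond three positive-control SD with fluorescence still positive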). As to conditions: HEK293 TRPC6, membrane potential dye fluorescence, at 10 µM, stimulated with maximal-effect acetylcholine; stronger effect = higher value.
Sequence of Short transient receptor potential channel 6 (Mus musculus) (Q61143 whole entry, looked up): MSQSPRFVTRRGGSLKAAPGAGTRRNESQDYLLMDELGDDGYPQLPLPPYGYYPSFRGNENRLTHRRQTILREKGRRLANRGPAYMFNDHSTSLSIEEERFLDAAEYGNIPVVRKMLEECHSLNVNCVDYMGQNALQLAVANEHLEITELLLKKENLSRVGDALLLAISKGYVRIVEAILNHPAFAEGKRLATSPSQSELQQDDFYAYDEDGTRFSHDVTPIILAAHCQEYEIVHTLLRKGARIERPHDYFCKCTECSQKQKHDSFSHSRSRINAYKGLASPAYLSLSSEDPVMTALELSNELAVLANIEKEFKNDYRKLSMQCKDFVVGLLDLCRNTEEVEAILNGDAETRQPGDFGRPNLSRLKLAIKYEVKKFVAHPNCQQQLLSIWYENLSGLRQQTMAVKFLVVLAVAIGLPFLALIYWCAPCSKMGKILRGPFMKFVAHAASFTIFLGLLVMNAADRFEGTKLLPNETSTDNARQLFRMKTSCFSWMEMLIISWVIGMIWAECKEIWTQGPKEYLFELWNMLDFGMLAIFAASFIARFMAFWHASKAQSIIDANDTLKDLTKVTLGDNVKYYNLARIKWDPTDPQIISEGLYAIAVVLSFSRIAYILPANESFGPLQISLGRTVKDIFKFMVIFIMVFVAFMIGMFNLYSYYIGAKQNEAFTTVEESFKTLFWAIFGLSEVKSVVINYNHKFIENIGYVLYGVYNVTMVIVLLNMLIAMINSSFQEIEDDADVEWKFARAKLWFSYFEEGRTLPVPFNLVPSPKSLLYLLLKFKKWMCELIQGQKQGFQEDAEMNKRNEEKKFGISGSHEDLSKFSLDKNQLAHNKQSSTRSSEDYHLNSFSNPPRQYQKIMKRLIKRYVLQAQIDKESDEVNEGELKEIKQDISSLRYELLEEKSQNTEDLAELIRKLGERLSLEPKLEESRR

For experiment [11] the target is unchanged. The experiment can be described thus: TRPC6 opening by TRPC4 activator hits – cell-based, HEK293, membrane potential dye, duplicate, selectivity assay for TRPC4 activator project, confirmation (AID 434950;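 active = membrane potential signal rise above negative control mean plus 3 SD in both duplicates, also active in the earlier TRPC4 screen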). The note with it: HEK293 TRPC6, membrane potential fluorescence, at 10 µM; activation: stronger effect = higher value; outcome: activation.
Experiment [12] shares this target. The experiment can be described thus: positive modulators of mouse TRPC6 channel – HEK293 cells, membrane potential dye, duplicate, selectivity assay for TRPC4 potentiator project, confirmation (AID 434952;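 active = compound raising the membrane signal above positive-control mean plus 3 SD in both repeats, and a primary screen hit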). The note with it: HEK293 TRPC6, membrane potential dye fluorescence, at 10 µM, maximal acetylcholine added after compound; stronger effect = higher value.
The target of experiment [13] is Short transient receptor potential channel 4 (Mus musculus) (UniProt Q9QUQ5). In words: calcium flux activators in TRPC4/5HT1a cells, counter-screen for TRPC4 activator project, cell-based, second counter screen, HEK293 TRPC4/5HT1a, Fluo-4 (AID 434977;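 active = calcium signal rise above buffer-control mean plus 5 SD in both duplicates, and also a hit in the primary screen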;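 for activation: plate controls were assay buffer for no effect and maximal serotonin response for full effect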). The note with it: Fluo-4 calcium flux, at 10 µM; stronger effect = higher value.
Experiment [14] is described as follows: serotonin-gated TRPC4 signal block – cell-based, second counter screen, HEK293 TRPC4/5HT1a, Fluo-4, counter-screen for TRPC4 inhibitor project, confirmation (AID 434978;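 active = primary screen active whose calcium signal fell more than 3 SD beyond the full-serotonin control mean in both duplicate plates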;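 for outcome: serotonin given first at submaximal then at maximal dose after compound preincubation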). As to conditions: Fluo-4 calcium flux, at 10 µM, serotonin added to trigger calcium flux; stronger effect = higher value.
The test system of experiment [15] is TRPC4 (mouse), co-expressed with 5HT1a in HEK293. In words: enhancement of serotonin-evoked TRPC4 response – cell-based, second counter screen, HEK293 TRPC4/5HT1a, Fluo-4, counter-screen for TRPC4 potentiator project, confirmation (AID 434979;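 active = signal rise over 3 SD above mean of control wells given weak agonist, in both repeats and first screen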). As to conditions: Fluo-4 calcium flux, at 10 µM, serotonin added at its EC20 dose; stronger effect = higher value.
The nature of experiment [16]: nonspecific calcium rise without TRPC4 – cell-based, HEK293 mu-opioid receptor line, counter-screen for TRPC4 activator project, confirmation (AID 449723;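 active = hit in primary screen, with calcium signal over 5 SD above buffer well mean in both duplicates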;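 note: counter screen cells carry the mu-opioid receptor alone and lack TRPC4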). The note with it: HEK293 mu-opioid cells, Fluo-4 calcium fluorescence, at 10 µM; stronger effect = higher value.
Experiment [17] can be described thus: nonspecific potentiation of DAMGO calcium response – cell-based, HEK293 mu-opioid receptor line, counter-screen for TRPC4 allosteric potentiator project, confirmation (AID 449724;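 active = calcium signal rise more than 3 SD above the low-dose agonist control mean, in both duplicate plates and the primary screen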;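 note: HEK293 cells carrying mu-opioid receptor only with no TRPC4 channel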). As to conditions: HEK293 mu-opioid receptor cells, Fluo-4 calcium flux, at 10 µM, compound added before EC20 DAMGO stimulus; stronger effect = higher value.

For `c1ccc(C2(CN3CCNC[C@H]3Cc3cccc4ccccc34)CC2)cc1`, the activation in experiment [1] was 161% (active); in [13], 5.82% (active). The result in experiment [2], in experiment [3], in experiment [4], in [5], in experiment [6] and in experiment [7] was inactive. Moreover, the outcome in [8], in experiment [9], in [10], in experiment [11], in experiment [12] and in experiment [14] was inactive. In addition, the outcome in experiment [15], in experiment [16] and in experiment [17] was inactive.
Take `CC1=NN(C(=O)COc2ccc(C)c(C)c2)C(O)(c2ccc(Cl)cc2)C1` (stereo not given): the result in [1], in experiment [2], in [3], in experiment [4], in experiment [5] and in [6] was inactive. For the same molecule, the outcome in [7], in experiment [8], in [9], in experiment [10], in [11] and in experiment [12] was inactive. Further, the result in experiment [13], in experiment [14], in experiment [15], in experiment [16] and in [17] was inactive.
In the case of `CC(C)C(=O)N1CCN(c2nc(-c3ccccc3)c3c(c2C#N)CCCC3)CC1`, the outcome in experiment [1], in experiment [2], in experiment [3], in experiment [5], in [6] and in experiment [7] was inactive. Moreover, the result in experiment [8], in experiment [9], in experiment [10], in [11], in experiment [12] and in experiment [13] was inactive. In addition, the outcome in [14], in [16] and in experiment [17] was inactive. Also, the results for the potentiation in experiment [4] and in [15] were 26% (active) and 29.4% (active), respectively.
On to `COc1ccccc1C1/C(=C(\O)c2ccc3c(c2)OCCO3)C(=O)C(=O)N1Cc1cccnc1` (stereo not given), for which the outcome in [1], in experiment [2], in experiment [3], in [4], in [7] and in experiment [8] was inactive. Besides, the result in experiment [9], in experiment [10], in experiment [11], in experiment [12], in [13] and in experiment [15] was inactive. In addition, the outcome in experiment [16] and in experiment [17] was inactive. The values for the inhibition in experiment [5], in [6] and in experiment [14] were 82% (active), 63% (active) and 41.7% (active), respectively.
Take `C(=N\N(Cc1ccccc1)c1ccccc1)/c1cccnc1`: the outcome in experiment [1], in experiment [2], in experiment [3], in experiment [4], in experiment [6] and in experiment [7] was inactive. Moreover, the outcome in experiment [8], in experiment [9], in experiment [10], in experiment [11], in experiment [12] and in experiment [13] was inactive. Also, the outcome in [15], in experiment [16] and in experiment [17] was inactive. Also, the inhibition was 63% (active) in experiment [5] and 40.3% (active) in experiment [14].
As to `O=C(NC1CCN(Cc2ccccc2)CC1)c1cccc(S(=O)(=O)Nc2cc(C(F)(F)F)ccc2Cl)c1`, the result in experiment [1], in experiment [2], in experiment [4], in experiment [5], in experiment [6] and in experiment [7] was inactive. Moreover, the result in [8], in experiment [9], in experiment [10], in experiment [11], in experiment [12] and in experiment [13] was inactive. The outcome in experiment [14], in [16] and in experiment [17] was inactive. Moreover, the potentiation in experiment [3] is 13% (active); in experiment [15] it was 22.2% (active).
Consider `Cc1ccc(C)c(OCCCCN2CCNCC2)c1C`, for which the outcome in [1], in [2], in experiment [3], in [5], in experiment [6] and in experiment [7] was inactive. In addition, the outcome in experiment [8], in [9], in experiment [10], in [11], in [12] and in experiment [13] was inactive. In addition, the result in experiment [14], in experiment [16] and in experiment [17] was inactive. Also, the potentiation was 9% (active) in [4] and 29.4% (active) in experiment [15].
As to `Cc1cc(C)cc(N(CC(=O)Nc2ccc(C)cc2Cl)S(=O)(=O)c2c(C)[nH]c(=O)[nH]c2=O)c1`, the result in experiment [1], in experiment [2], in [3], in experiment [5], in experiment [6] and in [7] was inactive. In addition, the result in [8], in experiment [9], in experiment [10], in [11], in [12] and in experiment [13] was inactive. In addition, the result in experiment [14], in experiment [16] and in [17] was inactive. In addition, the potentiation in experiment [4] is 23% (active); in [15], 78.6% (active).
With `CC(C)OC(=O)C1CC=CCC1C(=O)Nc1ccc(Cl)cc1` (stereo not given), the result in experiment [1], in experiment [2], in experiment [3], in experiment [4], in [5] and in [6] was inactive. The outcome in [7], in experiment [8], in [9], in experiment [10], in experiment [11] and in experiment [12] was inactive. The outcome in experiment [13], in experiment [14], in experiment [15], in experiment [16] and in [17] was inactive.
Turning to `CCOC(=O)c1sc2c(c1C)c(=O)n(CCO)c(=O)n2Cc1ccccc1`, the outcome in [1], in [2], in experiment [3], in [4], in experiment [5] and in [6] was inactive. Moreover, the result in [7], in experiment [8], in experiment [9], in [10], in [11] and in experiment [12] was inactive. For the same molecule, the outcome in experiment [13], in experiment [14], in experiment [15], in experiment [16] and in [17] was inactive.
In the case of `CCOc1nc(C)cc(C)c1S(=O)(=O)c1cccc(C)c1`, the outcome in [1], in [2], in experiment [3], in experiment [4], in [5] and in experiment [6] was inactive. In addition, the outcome in [7], in [8], in experiment [9], in experiment [10], in [11] and in experiment [12] was inactive. In addition, the outcome in experiment [13], in experiment [14], in experiment [15], in [16] and in experiment [17] was inactive.
Regarding `NCC(c1ccc(Cl)cc1Cl)c1c[nH]c2ccccc12` (stereo not given), the outcome in [1], in [2], in experiment [3], in experiment [4], in experiment [5] and in experiment [6] was inactive. In addition, the outcome in [7], in [8], in [9], in [10], in [11] and in [12] was inactive. The result in experiment [13], in experiment [14], in experiment [16] and in experiment [17] was inactive. Moreover, the potentiation in [15] was 18.9% (active).
On to `CCOC(=O)C1=C(CNCCc2ccc(Cl)cc2)NC(=O)NC1c1cccc([N+](=O)[O-])c1` (stereo not given), for which the outcome in experiment [1], in [2], in experiment [3], in [4], in [5] and in [6] was inactive. The outcome in experiment [7], in experiment [8], in [9], in experiment [10], in experiment [11] and in experiment [12] was inactive. Moreover, the result in [13], in [14], in experiment [15], in experiment [16] and in experiment [17] was inactive.
Turning to `CN1CCN(S(=O)(=O)c2ccc(Br)c3ccccc23)CC1`, the result in [1], in experiment [2], in experiment [3], in experiment [4], in experiment [5] and in experiment [6] was inactive. The result in experiment [7], in [8], in experiment [9], in [10], in experiment [11] and in [12] was inactive. For the same molecule, the result in [13], in [14], in experiment [16] and in experiment [17] was inactive. Moreover, the potentiation in experiment [15] is 26.5% (active).
`COC(=O)C1=C(CCc2ccccc2)NC(=O)NC1c1ccc(Cl)cc1` (stereo not given): the outcome in experiment [1], in experiment [2], in experiment [3], in experiment [5], in experiment [6] and in experiment [7] was inactive. The result in experiment [8], in [9], in experiment [10], in experiment [11], in [12] and in [13] was inactive. In addition, the result in experiment [14], in [16] and in [17] was inactive. For the same molecule, the potentiation in experiment [4] was 35% (active); in [15] it was 39.7% (active).
